12-LOX inh – blocks human arachidonate 12S-lipoxygenase. AID 1671190. Potency, µM (highest dose often 108 µM), without a hit: at the highest dose activity change, negative = inhibition, actives largely listed as inhibitors. purified 12hLO, xylenol orange hydroperoxide absorbance. actives 1.1% (n = 580,000); active = well fitted inhibition curve with a large enough effect; inconclusive = small, poorly fitted or top-dose-only effect, or another doubt; inactive = no such curve, though single readings can be large or run the other way; note: potency is the fitted concentration of half-maximal effect; % is set by controls: 0 for no effect and ±100 for the full control effect
Target sequence (P18054 whole entry, looked up): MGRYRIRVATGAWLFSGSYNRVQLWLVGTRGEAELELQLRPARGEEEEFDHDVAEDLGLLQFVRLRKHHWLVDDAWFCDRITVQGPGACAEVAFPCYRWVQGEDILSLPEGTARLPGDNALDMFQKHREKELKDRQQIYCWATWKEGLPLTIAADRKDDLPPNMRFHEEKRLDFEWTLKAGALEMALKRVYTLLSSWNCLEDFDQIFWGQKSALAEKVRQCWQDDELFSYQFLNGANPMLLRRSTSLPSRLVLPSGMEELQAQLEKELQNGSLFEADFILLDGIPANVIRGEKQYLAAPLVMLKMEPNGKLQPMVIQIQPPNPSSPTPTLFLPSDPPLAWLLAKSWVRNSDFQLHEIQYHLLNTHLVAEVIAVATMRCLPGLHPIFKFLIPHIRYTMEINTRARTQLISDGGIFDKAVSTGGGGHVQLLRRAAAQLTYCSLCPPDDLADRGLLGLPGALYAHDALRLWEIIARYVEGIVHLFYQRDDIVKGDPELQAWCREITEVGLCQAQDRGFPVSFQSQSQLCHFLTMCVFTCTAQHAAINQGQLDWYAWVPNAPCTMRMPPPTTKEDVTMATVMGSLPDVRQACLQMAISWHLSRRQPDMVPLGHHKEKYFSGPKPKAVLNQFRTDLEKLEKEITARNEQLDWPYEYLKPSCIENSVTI
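Purified human 12hLO at 150 nM in 25 mM Hepes, 0.01% Triton X-100, pH 7.0, preincubated 15 min at room temperature with compound. Reaction started with 40 uM arachidonic acid, 30 min at room temperature. Hydroperoxide measured by Fe-xylenol orange, 573/405 nm absorbance ratio.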
LDHA inh – blocks human lactate dehydrogenase A; P00338; purified LDHA, NADH/diaphorase-resazurin fluorescence; hits give low values; activity change, % (values are at about 110 or 230 µM); actives 0.15% (n = 480,000); AID 1347041; in the data active = activity change below about -30%; inconclusive = mostly about -25% to -30%;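 note: plate controls were DMSO wells for no effect and wells without enzyme for full effect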
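Human LDH5 at 2 nM final in Tris HCl pH 7.4 with 0.06 mM NADH and 0.2 mM pyruvate, reacted 5 minutes at room temperature. Remaining NADH coupled via diaphorase/resazurin; resorufin fluorescence read at 0 and 20 minutes, normalized to enzyme-free and DMSO wells.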
ClpP mod – qHTS Assay for Activators of ClpP; ATP-dependent Clp protease proteolytic subunit (Bacillus subtilis (strain 168)), P80244; purified B. subtilis ClpP, FRET peptide cleavage, 20 min; Potency, µM (series often up to 57.5 µM), without a hit: at the top dose activity change, negative = active; actives 1.9% (n = 340,000); AID 651965, 2013; active = well fitted falling curve with a large enough effect; inconclusive = small, poorly fitted or top-dose-only effect; inactive = no such curve, though single readings can be large or run the other way; note: potency is the fitted concentration of half-maximal effect; the source files actives as falling curves though it sought activators and does not explain the sign; nearly all actives have a fitted effect of over 65% in size
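FRET quenching reversal measured ClpP activation: 10 microg/mL B. subtilis ClpP at pH 8 with the FRET-FV decapeptide, read at 430 nm after 320 nm excitation. The 20-min minus 0-min signal was scaled between DMSO/no-enzyme wells and ADEP (5.8 microM final).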
hERG WT inh – inhibitors of human wildtype KCNH2 potassium channel; AID 720551; U2OS, BacMam KCNH2, thallium flux FluxOr; hits give low values; Q12809; activity change, % at 1.84 µM; actives 0.37% (n = 340,000);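 active = maximum activity change below -70%; inconclusive = maximum activity change between -70% and -50%; inactive = maximum activity change above -50%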; note: % is set by controls: 0 for no effect and ±100 for the full control effect
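U2OS cells transduced with wild-type KCNH2 virus are loaded with FluxOr dye for 45 min, and thallium flux is measured in kinetic reads before and after stimulation buffer. Rate constants are normalized to DMSO controls.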
KCNH2 3.1 inh – inhibitors of human KCNH2 3.1 potassium channel isoform; U2OS KCNH2 3.1, thallium flux FluxOr; hits give low values; activity change, % (tested at about 1.8 µM); actives 0.95% (n = 340,000); AID 720553;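 active = maximum activity change below -70%; inconclusive = maximum activity change from -70% to -50%; inactive = maximum activity change above -50%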;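 note: thallium influx rate constant from kinetic fluorescence after stimulation buffer; % is set by controls: 0 for no effect and ±100 for the full control effect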
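Virally transduced U2OS (3.1 isoform, 4 h infection in dark at RT) → overnight 37 C → FluxOr + Red40 in HBSS/HEPES, 45 min → stimulation buffer, 2 min kinetic read → rate constant vs DMSO controls.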
BCR signal inh – chronic active BCR signaling inhibition | ABC-DLBCL IkBa-CBG/CBR reporter, luminescence ratio, 4 h | Potency, µM (top dose mostly 46.1 µM), for the others: top-dose activity change, negative = inhibition, actives largely listed as inhibitors | actives 0.05% (n = 340,000); active = well fitted inhibition curve with a large enough effect in the signal ratio, with a control signal flat, not every such curve was filed as active; inconclusive = small, poorly fitted or top-dose-only effect, or effect the other way, or a change in a side signal; the % refers to the signal ratio;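 note: potency is the fitted concentration of half-maximal effect; plate controls were basal doxycycline-induced cells for no effect and cells given 10 µM MG132 for full effect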
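Concentration-response series (up to 46 uM) were applied to TMD8 dual-reporter cells for 4 h at 37C with doxycycline. Green/red ratio, after filter-overlap correction, defined %Activity; red signal alone was normalised to basal cells and zero luminescence.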
* hit, by the source's call; [ ] = remark or other dose. The list is not random: actives were taken first. Their share in the collection is about 3%.

For Cc1ccc(C2=[N+]([O-])C(C)(C)N(O)C2C)cc1 (stereo not drawn) the results were 12-LOX inh 3% and LDHA inh -3.
Screening COc1ccc(-c2cc(C[C@H]3CNCC[C@H]3CC(=O)N3CCN(c4ccccc4OC)CC3)no2)cc1 returned 12-LOX inh 28µM*.
For O=Cc1cccc(-c2cncnc2)c1 the results were 12-LOX inh 7%[12.5 µM].
For COC(=O)C1=C(C)NC2=C(C(=O)CCC2)C1c1cn(Cc2ccc(Cl)cc2Cl)nc1-c1ccccc1 (stereo not drawn) the results were 12-LOX inh inconclusive, LDHA inh -1, ClpP mod 18µM*, hERG WT inh -7, KCNH2 3.1 inh inconclusive and BCR signal inh inconclusive.
`CCOC(=O)Cc1cc(=O)n2[nH]c(-c3ccccc3)cc2n1` gave 12-LOX inh 7%, LDHA inh 2, ClpP mod 28µM*, hERG WT inh -3, KCNH2 3.1 inh 5 and BCR signal inh inconclusive.
Cc1ccc(OCCCCNC(C)c2ccccc2)c(C)c1 (stereo not drawn) was read as 12-LOX inh 4.5µM*, LDHA inh -13, hERG WT inh 12, KCNH2 3.1 inh inconclusive and BCR signal inh -1%.
`CC(C)(C)NC1=NCCNC(c2ccccc2)=C1` gave 12-LOX inh 0%, LDHA inh -5, ClpP mod -2%, hERG WT inh -88* and KCNH2 3.1 inh -2.
`Clc1ccc(Cl)c(OCCCCNCc2ccccc2)c1` gave 12-LOX inh inconclusive, LDHA inh -17, ClpP mod -3%, hERG WT inh 1, KCNH2 3.1 inh -93* and BCR signal inh -3%.
Cc1ccc(OCC(=O)NNC(=S)NC(=O)COc2ccccc2)cc1 was read as 12-LOX inh 11µM* and LDHA inh -11.
`CCc1ccc(N2C(=O)C3NN=C(C(=O)OCc4ccccc4)C3C2=O)cc1` (stereo not drawn) gave 12-LOX inh -26%, LDHA inh -9, ClpP mod -1%, hERG WT inh -9, KCNH2 3.1 inh -4 and BCR signal inh 6%.
Fc1ccc(N/N=C/c2ccc(Cl)c(Cl)c2)c(F)c1 was read as 12-LOX inh 35µM* and LDHA inh 0.
CNC(=O)/C(C#N)=C\c1ccc(CNS(=O)(=O)c2ccccc2)o1 was read as 12-LOX inh -26%, LDHA inh -2, ClpP mod -3%, hERG WT inh -4, KCNH2 3.1 inh 3 and BCR signal inh -8%.
COc1ccc(-c2nnc(SCc3csc(Nc4ccc(C)cc4)n3)o2)cc1 was read as 12-LOX inh -12% and LDHA inh 6.
`Cc1ccc(NC(=O)Nc2c(N3CCCC3)c3ccccc3oc2=O)cc1F` gave 12-LOX inh -2% and LDHA inh 2.
O=c1c2c(nc3cc(-c4ccccc4)[nH]n13)CCC2 was read as 12-LOX inh 0%, LDHA inh 1, ClpP mod 11µM*, hERG WT inh -3, KCNH2 3.1 inh -18 and BCR signal inh inconclusive.
For O=c1[nH]c(-c2ccccc2)cs1 the results were 12-LOX inh -14%, LDHA inh -7, ClpP mod -5%, hERG WT inh 2, KCNH2 3.1 inh 1 and BCR signal inh -8%.
`Cc1ccccc1NCC(=O)N/N=C/c1ccc([N+](=O)[O-])cc1` gave 12-LOX inh inconclusive, LDHA inh -4, ClpP mod 1%, hERG WT inh -12, KCNH2 3.1 inh -112* and BCR signal inh -2%.
For S=C(Nc1ccccn1)NC1CCCCC1 the results were 12-LOX inh 22µM*, LDHA inh -5, hERG WT inh 6, KCNH2 3.1 inh 0 and BCR signal inh inconclusive.
COc1ccc(-c2nn(-c3ccccc3)cc2/C=N/NC(=O)c2ccc3c(c2)OCO3)cc1 was read as BCR signal inh -9%.
For O=C(CCC(=O)c1ccc(Cl)cc1)OCC(=O)c1ccccc1 the results were 12-LOX inh 0%, LDHA inh -2, ClpP mod 32µM*, hERG WT inh 9, KCNH2 3.1 inh -33 and BCR signal inh 10%.
`CC(CCc1ccc(O)cc1)NC(c1ccccc1)c1ccc(Cl)cc1` (stereo not drawn) gave 12-LOX inh inconclusive, LDHA inh 2, hERG WT inh 16, KCNH2 3.1 inh -33 and BCR signal inh inconclusive.
`COc1cccc(-c2nc3ccccc3s2)c1` gave 12-LOX inh 0%, LDHA inh -1, ClpP mod 28µM*, hERG WT inh 3, KCNH2 3.1 inh -12 and BCR signal inh inconclusive.
For CCc1c(C)c2c(C)nn(-c3ccccc3)c2[nH]c1=O the results were 12-LOX inh -16%, LDHA inh -6, ClpP mod inconclusive, hERG WT inh 2, KCNH2 3.1 inh 14 and BCR signal inh -5%.
Screening CC(CC(=O)NCc1ccc(F)cc1)S(=O)(=O)c1ccc2c(c1)CCN2C(=O)C1CC1 (stereo not drawn) returned 12-LOX inh 2% and LDHA inh 1.
O=C1CCC2(CC1)NC(=O)N(c1ccccc1)N2 was read as 12-LOX inh inconclusive, LDHA inh -1, hERG WT inh 1, KCNH2 3.1 inh 32 and BCR signal inh 3%.
Cc1ccc2c(CSc3nnnn3C3CC3)cc(=O)oc2c1C was read as 12-LOX inh inconclusive and LDHA inh -2.
Screening CCOC(=O)c1[nH]c2ccc(F)cc2c1NC(=O)CCN1CCSCC1 returned 12-LOX inh 0%, LDHA inh -5, ClpP mod inconclusive, hERG WT inh 2, KCNH2 3.1 inh -3 and BCR signal inh 0%.
`CCCCC(=O)NC(=S)Nc1cccc(Cl)c1N1CCCCC1` gave 12-LOX inh 35µM*, LDHA inh 3, ClpP mod -1%, hERG WT inh 4, KCNH2 3.1 inh -9 and BCR signal inh -2%.
`COc1cc(-n2c(-c3ccccc3)n[nH]c2=S)c(OC)cc1Cl` gave 12-LOX inh 28µM*, LDHA inh -4, ClpP mod 0%, hERG WT inh -2, KCNH2 3.1 inh 5 and BCR signal inh -3%.
COC(=O)c1ccc(OCC(=O)c2ccccc2OC)cc1 was read as 12-LOX inh 20µM*, LDHA inh -4, ClpP mod 0%, hERG WT inh -18, KCNH2 3.1 inh 2 and BCR signal inh inconclusive.
Screening COCc1nnc(NC(=O)c2ccc3c(ccn3Cc3ccccc3)c2)s1 returned 12-LOX inh 10% and LDHA inh -2.
S=c1[nH]cc(Cc2ccccc2)s1 was read as 12-LOX inh 7.9µM*, LDHA inh -4, ClpP mod -3%, hERG WT inh -5, KCNH2 3.1 inh 11 and BCR signal inh -3%.

High-throughput results deposited in PubChem by National Center for Advancing Translational Sciences (NCATS).
